From PubChem BioAssay AID1259240 (Keith Lab, Institute of Cancer Science, University of …, 2017)
Values without a mark were called inactive. The source made the active and inactive calls. Cut-off read from the data, not from the text of the source: active = fold change mostly below about -2 (no sharp cut-off); inactive = mostly above about -1.8.

Test: modulation of TERT promoter-driven luciferase – cell-based, luciferase reporter, human, primary screen (AID 1259240)
Details: A2780 TERT promoter luciferase reporter, 16 h; at 20 µM, fold versus average of vehicle-only wells

| SMILES | fold change | outcome |
| --- | --- | --- |
| NC(=O)c1c(NC(=O)CN2C(=O)c3ccccc3S2(=O)=O)sc2c1CCCC2 | 1.23 |  |
| COc1ccccc1OCC(O)Cn1c(=N)n(CCN2CCOCC2)c2ccccc21 (stereo not given) | -1.29 |  |
| CCC(=O)N1CCc2cc(S(=O)(=O)CCC(=O)NCC3COc4ccccc4O3)ccc21 (stereo not given) | -1.32 |  |
| Fc1ccccc1Nc1nc2ccccc2n2nnnc12 | 1.5 |  |
| O=C(NCCN1CCCCCC1)C1CCC(CNS(=O)(=O)c2cccc3nsnc23)CC1 (stereo not given) | -1.56 |  |
| CCOC(=O)C1CCN(c2c(NCCCN3CCCCCC3)c(=O)c2=O)CC1 | -1.3 |  |
| CCOC(=O)C1=C(CS(=O)(=O)c2ccc(F)c(Cl)c2)NC(=O)NC1c1ccc(Cl)cc1 (stereo not given) | 1.33 |  |
| CCOC(=O)CSc1n[nH]c(N)n1 | -1.02 |  |
| CSc1cccc(NC(=O)C2CCN(S(=O)(=O)c3ccc4c(c3)oc(=O)n4C)CC2)c1 | -1.36 |  |
| CCN1C(=O)C(O)(CC(=O)c2ccc3c(c2)OCCO3)c2ccccc21 (stereo not given) | -1.17 |  |
| CN(C)S(=O)(=O)c1cccc(-c2cn3cccnc3n2)c1 | -2.07 (active) |  |
| Cc1nc2c(-c3ccccc3)c(C)nn2c(C)c1CCC(=O)NO | -1.49 |  |
| CN1C(=O)/C(=C/c2cn(CC(N)=O)c3ccccc23)c2ccccc21 | 1.5 |  |
| CCOC(=O)N1CCC(Nc2c(NCCN3CCCCC3CC)c(=O)c2=O)CC1 (stereo not given) | -1.19 |  |
| NCCn1c(-c2cccnc2)n[nH]c1=S | -1.19 |  |
| CCSc1nc2ccccc2n1S(=O)(=O)c1ccccc1 | -2.48 (active) |  |
| COc1cc(Nc2nnc(Cc3ccncc3)c3ccccc23)cc(OC)c1OC | -1.31 |  |
| O=C(Cc1ccc(NC2=NC3CS(=O)(=O)CC3S2)cc1)N1CCc2ccccc2C1 (stereo not given) | 1.1 |  |
| CC(C)C(NS(=O)(=O)c1cccc2nsnc12)C(=O)N1CCCCC1 (stereo not given) | 1.43 |  |
| CCn1c(NCc2ccc(Cl)cc2)nc2ccccc21 | 1.05 |  |

| SMILES | fold change | outcome |
| --- | --- | --- |
| Cc1oc(-c2ccccc2F)nc1CSc1nc2ccncc2[nH]1 | -1.15 |  |
| O=C1c2ccccc2-c2onc3c(N4CCCC4)cc(NCCN4CCCC4)c1c23 | -1.05 |  |
| Cc1ccc2nc(NCc3ccc4c(c3)OCO4)c3nncn3c2c1 | 1.52 |  |
| CCc1ccc(N2CC(O)=C(c3nc4ccccc4c(=O)[nH]3)C2=N)cc1 |  | inactive |
| Cc1cc(C(F)(F)F)nc(Nc2nc3ccccc3o2)n1 | -1.19 |  |
| CCOC(=O)N1CCC(Nc2c(N(C)C3CCCCC3)c(=O)c2=O)CC1 | 1.05 |  |
| O=C(C1CCCN1S(=O)(=O)c1cccc2nsnc12)N1CCN(c2ccccn2)CC1 (stereo not given) | -1.3 |  |
| Cc1cc(C(=O)N2CCN(Cc3ccc4c(c3)OCO4)CC2)on1 | 1.36 |  |
| O=C(NC1(C(F)(F)F)NC(=O)N(Cc2ccco2)C1=O)c1ccncc1 (stereo not given) | -2.35 (active) |  |
| CC(C)(C)NC(=O)CSc1nc(-c2ccc(F)cc2)cc(C(F)(F)F)n1 | -1.59 |  |
| CC(O)C(Nc1ncnc2ccccc12)C(=O)O (stereo not given) | -1.06 |  |
| O=C(CN1C(=O)c2ccccc2C1=O)Nc1nccs1 | -1.42 |  |
| CCNc1nc2c(c(=O)n(C)c(=O)n2C)n1Cc1ccc(Cl)cc1 | 1.15 |  |
| Cc1ccc(CN2C(=O)/C(=C/c3c(NCCO)nc4ccc(C)cn4c3=O)SC2=S)cc1 | -1.97 |  |
| CCc1nc(N)c(C#N)c(-c2ccco2)c1C | -2.16 (active) |  |
| Cc1c(NC(=O)c2ncn[nH]2)c(=O)n(-c2ccccc2)n1C | -1.33 |  |
| O=C(Cn1c(=O)oc2cc(S(=O)(=O)NC3CCCC3)ccc21)NC1CCCCCCC1 | 1.01 |  |
| Cc1ccc(CNc2nnc(Cc3ccncc3)c3ccccc23)cc1 | -1.59 |  |
| CCCN(CCC)CCCNc1ccc2nncn2n1 | 1 |  |
| Clc1ccc2c(c1)C1CC(c3ccccc3)=NN1C(c1ccncc1)O2 (stereo not given) | -1.13 |  |
